Compound activity from PubChem BioAssay.
Dicer inh – blocks human Dicer maturation of pre-miR-21. cat-ELCCA pre-miR-21 Dicer processing, chemiluminescence; stronger effect = higher value. Q9UPY3. z-score at 25 µM. hit rate 6% among 47,000. AID 1347074; in the data active means z-score above about 3, passing the limit was not always enough;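 further: plate controls were vehicle for no effect and no enzyme for full effect; higher signal means more uncleaved substrate so more Dicer inhibition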
Starred values were filed as active, the others as inactive. Only a selection was taken, and hits are over-represented in it overall.

SMILES | Dicer inh
CC12CN3CC(C)(CN(C1)C3c1ccc(F)cc1)C2=O (stereo unspecified) | 1.8
CC(C)CNc1nc2c(c(=O)[nH]c(=O)n2C)n1C(C)C | 0.88
CC(=O)c1ccc(C#N)c(SCC(=O)c2ccccc2)n1 | 0.91
CC(C)OC(=O)Nc1ccc(Cl)cc1 | -0.57
CC(C)(C)c1ccc(OS(=O)(=O)c2ccc(Oc3c(Cl)cccc3[N+](=O)[O-])cc2)cc1 | -0.66
CN1Cc2cccc(C(=O)O)c2C1=O | -0.81
CSc1ccccc1NC(=O)Cn1c(=O)sc2ccccc21 | 0.36
CCOc1ccc2c(=O)c(Oc3ccccc3Br)c(C(F)(F)F)oc2c1 | 2.2
CCOC(=O)N1CCN(c2nc(C)c3c(n2)CC(c2ccc(Cl)cc2)CC3=O)CC1 (stereo unspecified) | -0.43
COC(=O)c1cnc(Sc2ccccc2NC(=O)c2ccc(Cl)cc2)c([N+](=O)[O-])c1 | -1.6
Cc1cc(C)c2c(c1)-c1cc(C)nn1C(c1ccc(C(=O)O)cc1)N2 (stereo unspecified) | -2.7
COCCCNC(=S)NNC(=O)c1ccc(C(F)(F)F)cc1 | -4.6
Clc1ccc2c(c1)C1C=CCC1C(c1ccccc1)N2 (stereo unspecified) | 23
CCCCCC(=O)Oc1ccc(N2C(=O)C3CCCCC3C2=O)cc1 (stereo unspecified) | -0.68
CC(=O)Nc1ccc(-n2sc3c(c2=S)-c2ccccc2NC3(C)C)cc1 | 5.3*
O=C(O)c1cnn2c1NC(c1ccc(Br)cc1)CC2C(F)(F)F (stereo unspecified) | 2.6
CCOC(=O)C(OC(=O)Nc1ccccc1)C(OC(=O)Nc1ccccc1)C(=O)OCC (stereo unspecified) | 1.9
Cc1ccc2oc(=O)n(Cc3ccccc3OC(C)C)c2c1 | 5.1*
Cc1ccc(C2CC(c3cccc(C)c3)n3ncnc3N2)cc1 (stereo unspecified) | -0.36
O=S(=O)(Cc1ccc(Cl)cc1)c1cccs1 | -0.25
C=C1c2cccc(O)c2C(O)=C2C(=O)[C@]3(O)C(O)=C(C(N)=O)C(=O)[C@@H](N(C)C)[C@@H]3[C@@H](O)[C@H]12 | 23*
c1ccc2c(c1)nc(NCc1ccncc1)n2CCN1CCOCC1 | 2.5
Cc1nc(NC2=NCCC(=O)N2)nc2ccccc12 | 1
COc1ccc2nc(N)sc2c1 | 0.42
CCCNC(=O)O/N=C(\N)c1c(-c2c(Cl)cccc2Cl)noc1C | 4.5*
SMILES | Dicer inh
CC1(C)Cc2nc(N3CCOCC3)c(C#N)cc2CO1 | 4.2*
CC(C)N(Cc1ccccc1)S(=O)(=O)c1ccc(CNC(=O)c2ccccc2)s1 | 0.19
COc1ccc(/C=C/C(=O)N2CCN(c3ccccc3OC)CC2)cc1OC1CCCC1 | -0.32
FC(F)(F)c1cccc(NNC(=S)Nc2ccccc2)c1 | -0.98
Cc1nc2ccccn2c1-c1csc(Nc2cccc(O)c2)n1 | 6.5*
O=C(Nc1cccc2nsnc12)c1cccs1 | -0.16
CCOc1cc(C2c3c(oc4ccc(F)cc4c3=O)C(=O)N2Cc2ccc(C)cc2)ccc1O (stereo unspecified) | 1.7
CC(C)OC(=O)CSC1=C(C#N)C(c2ccccc2)CC(=O)N1 (stereo unspecified) | 0.73
CCN(Cc1ccccc1)c1nc2c([nH]1)c(=O)n(C)c(=O)n2C | 0.47
CCOC(=O)c1ccc2nc3c(nc2c1)C(O)=C3O | 8.5
O=S(=O)(Nc1ccc(Br)cc1)c1ccccc1 | 1.8
CN1CCc2c(sc3c2C(=O)NC(c2cccc(O)c2)N3)C1 (stereo unspecified) | -0.75
O=C(COc1ccc2c(c1)oc(=O)c1ccccc12)OCc1ccccc1 | 4.5*
O=C(NCc1cccs1)c1nc2ncccn2n1 | -0.35
CCOCC(=O)Nc1cc(C)on1 | 3.1*
CCCN1C(=O)C2(/C(=C(/O)c3ccc(C)c(F)c3)C(=O)C(=O)N2CCCOC)c2ccccc21 (stereo unspecified) | 1
CNc1nnc(SCc2csc3ccccc23)s1 | 0.81
O=C(CNc1cc(C(F)(F)F)cc(C(F)(F)F)c1)c1ccc(Cl)cc1 | 1.2
CN(/N=C/c1ncc(C(F)(F)F)cc1Cl)C(=O)Nc1ccc(OC(F)(F)F)cc1 | 0.7
CCOC(=O)c1c(SC)[nH]c2c(C)ccc(Cl)c2c1=O | -1.4
CCOC(=O)NC(NC(C)c1ccccc1)(C(F)(F)F)C(F)(F)F (stereo unspecified) | -0.53
Cc1ccc(-c2cc(C(F)(F)F)c(C#N)c(=S)[nH]2)cc1 | -1
Fc1ccc(CN2CCN(C3CCCCC3)CC2)cc1 | -0.45
CCCCC1(O)C(=O)c2ccccc2N(C)C1=O (stereo unspecified) | -1.3
Cc1cc(Cl)ccc1NC(=S)NN | 3.4*
SMILES | Dicer inh
O=C(O)c1cnn2c1NC(c1ccccc1)CC2C(F)(F)F (stereo unspecified) | 3.1*
O=c1oc2c(-c3ccc(Cl)cc3)cc(O)cc2s1 | 12*
O=C(O)/C=C\C(=O)NCCc1ccc(Cl)cc1 | 7.2
COc1ccc(-c2cc3nccc(-c4ccccc4O)n3n2)cc1 | 2
CC(C)(C)c1ccc(OCc2nnc(N)s2)cc1 | 4*
Cc1ccc(NNC(=O)CCc2ccccc2)cc1Cl | -0.78
CCOC(=O)C1=C(C)N(c2ccc(F)cc2)C(=O)C1CC(=O)Nc1ccc(F)cc1 (stereo unspecified) | -1.5
CC(C)(C)c1ccc(N2C(=O)CC(c3ccccc3)C2=O)cc1 (stereo unspecified) | 5.3*
CNC(=S)NNC(=O)CSc1nnc(-c2ccc(C(C)(C)C)cc2)n1CCCOC | -0.65
CCSc1nnc2c(n1)OC(c1ccc(N(C)C)cc1)Nc1ccccc1-2 (stereo unspecified) | 1.4
O=c1cc(O)c2c(n1-c1ccccc1)CCCCC2 | -0.93
Oc1ccccc1C=NCC1CCC(CN=Cc2ccccc2O)CC1 (stereo unspecified) | -0.73
Cc1ccc(-c2nnc(SCc3cccc(Cl)c3)o2)cc1 | -0.29
CC1=C(C(=O)OCCc2ccccc2)C(c2ccc3c(c2)OCO3)C2=C(CC(C)(C)CC2=O)N1 (stereo unspecified) | 1.5
O=S(=O)(c1ccc(Cl)cc1)n1cnc2ccccc21 | 2.5
CC1CN=C(c2ccccc2)c2ccccc2C(=O)O1 (stereo unspecified) | -0.71
CSc1ccc(C2C(C(=O)OC3CCCCC3)=C(C)NC3=C2C(=O)CCC3)cc1 (stereo unspecified) | -1.9
c1ccc(Cn2nnc3c(N4CCN(c5ccccc5)CC4)ncnc32)cc1 | 2.2
Clc1ccc(-c2nn3c(-c4ccccc4)nnc3s2)cc1 | 3.1*
COC(=O)c1ccc(Cl)cc1N(Cc1ccccc1)S(C)(=O)=O | -0.46
CCCCc1ccc(C2C(C(=O)OCC)=C(C)NC3=C2C(=O)CC(C)(C)C3)s1 (stereo unspecified) | -1.9
CC(C)n1c2ccccc2c2ccccc21 | 0.68
